SW480 rereplic = DNA re-replication induction in SW480 cells. SW480 DNA re-replication, Hoechst DNA content imaging, 48 h. Potency, µM (top dose mostly 46.1 µM), inactives show top-dose re-replication activation, most hits filed as activators. 1.8% of 340,000 active. AID 624297; also: % of control where 0% means no effect; nearly all actives have a fitted effect of over 55% in size
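Quantitative HTS format with DMSO vehicle controls; 48 hr drug incubation at 37 C, then 40 min Hoechst staining and scanning imager measurement at 405 nm excitation.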
KB-3-1 tox = KB-3-1 parental cell cytotoxicity; 1.4% of 400,000 active; KB-3-1 viability, CellTiter-Glo ATP luminescence, 72 h; Potency, µM (doses to about 46.1 µM), most hits filed as cytotoxic; also: % is scaled to controls: 0 for no effect and ±100 for the full control effect; nearly all actives have a fitted effect of over 60% in size
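Cytotoxicity measured as CellTiter-Glo luminescence after 72 h at 37 C. Compound titrations were pinned onto drug-naive KB-3-1 parental adenocarcinoma cells grown in DMEM with 10% FBS, and normalized data fitted to concentration-response curves.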
MCF10A rereplic = induces DNA re-replication in MCF 10a normal breast cells; MCF 10A DNA re-replication, Hoechst nuclear intensity, 48 h; Potency, µM (top dose mostly 46.1 µM), without a hit: at the highest dose activity, positive = re-replication, actives largely listed as activators; 2.9% of 350,000 active; also: % of control where 0% means no effect; nearly all actives have a fitted effect of over 50% in size
KB-V1 MDR tox = KB-V1 MDR subline cytotoxicity; AID 1347076; Potency, µM (series often up to 46.1 µM), most hits filed as cytotoxic; KB-V1 MDR cells viability, CellTiter-Glo, 72 h; 3.4% of 400,000 active; also: % is scaled to controls: 0 for no effect and ±100 for the full control effect; nearly all actives have a fitted effect of over 60% in size
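Cytotoxicity via CellTiter-Glo luminescence after 72 h compound exposure at 37 degrees C. Cells: drug-selected KB-V1 line, DMEM phenol-red free plus 10% FBS. Compounds tested at multiple concentrations; normalized data fitted to concentration-effect curves.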
HT1080 IDH1KD tx = HT-1080 IDH1 knockdown cell toxicity (counter line). HT-1080 IDH1 knockdown viability, ATP luminescence, 48 h. Potency, µM (top dose mostly 46.1 µM), without a hit: top-dose activity, negative = toxicity, usual class: cytotoxic. 2% of 360,000 active;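 also: 0% = DMSO wells and -100% = cell-free medium wells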
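HT-1080-IDH1KD cells (IDH1 knocked down), 750/well in RPMI with 5% FBS, treated with compound 48 h at 37 degrees C. Viability by CellTiter-Glo luminescence, normalised to DMSO and no-cell wells; concentration-response curves classed.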
HT1080-NT tox = kills 2HG-producing HT-1080-NT fibrosarcoma cells. HT-1080-NT fibrosarcoma viability, CellTiter-Glo ATP luminescence, 48 h. Potency, µM (doses to about 46.1 µM), inactives show at the highest dose activity, negative = less viability, actives largely listed as cytotoxic. 1.6% of 360,000 active;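 also: NT is the 2HG producing partner of a matched IDH1 knockdown line; 0% = DMSO-treated cells and -100% = media-only wells without cells; nearly all actives have a fitted effect of over 55% in size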
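Viability of the 2HG-overproducing fibrosarcoma line after 48 hours of compound exposure at 37 degrees C was determined by luminescence with CellTiter-Glo, and concentration-effect curves were then fitted and categorized.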
The depositor's hits bear a star; [ ] = dose if it differs, or a comment. In the library only some 7.9% were active in any assay of this set; here they are far more common. Calls follow the shape of the dose curve; as a rule, active = well fitted curve in the direction sought with a large enough effect; inconclusive = small, poorly fitted or top-dose-only effect, or another doubt; inactive = no such curve, though single readings can be large; an effect the other way counts as inactive or inconclusive. Potency is read from the fitted curve at half-maximal effect.

`CC(C)c1ccc(NC(=O)C2Cc3c(-c4ccco4)ccnc3O2)cc1` (centres undefined) gave KB-3-1 tox inactive, KB-V1 MDR tox 21µM*, HT1080 IDH1KD tx inconclusive and HT1080-NT tox inconclusive.
COC(=O)c1ccc2c(=O)n(CCCCCC(=O)N3CCN(c4cc(C)ccc4C)CC3)c(=O)[nH]c2c1 was read as KB-3-1 tox inactive and KB-V1 MDR tox inactive.
Screening CCCn1c(CN2CCN(c3ccc(OC)cc3)CC2)nc2c1c(=O)[nH]c(=O)n2C returned KB-3-1 tox inconclusive and KB-V1 MDR tox inactive.
CN1CCN(c2nc3c(c(=O)[nH]c(=O)n3C)n2CCSc2nnnn2-c2ccccc2)CC1 was read as SW480 rereplic 5%, KB-3-1 tox inactive, MCF10A rereplic -1%, KB-V1 MDR tox inactive, HT1080 IDH1KD tx 1% and HT1080-NT tox 1%.
`Cc1nn2c(nc(N3CCCCC3)c3ccccc32)c1C=O` gave SW480 rereplic -1%, KB-3-1 tox inactive, MCF10A rereplic 2%, KB-V1 MDR tox inactive, HT1080 IDH1KD tx -25% and HT1080-NT tox inconclusive.
`COc1cc(OC)cc(C(=O)c2c(C)c(C#N)c3ccccn23)c1` gave SW480 rereplic 10µM*, KB-3-1 tox 5.2µM*, MCF10A rereplic inconclusive, KB-V1 MDR tox inconclusive, HT1080 IDH1KD tx 12% and HT1080-NT tox inconclusive.
Screening O=C(CC1(O)C(=O)N(Cc2cccc3ccccc23)c2ccccc21)c1cccnc1 (centres undefined) returned SW480 rereplic inconclusive, KB-3-1 tox 21µM*, MCF10A rereplic inconclusive, KB-V1 MDR tox 21µM*, HT1080 IDH1KD tx 10µM* and HT1080-NT tox inconclusive.
`CN(C)S(=O)(=O)N1CCC(Oc2ccc(C(=O)N3C[C@@H]4CCC[C@H]3C4)cc2)CC1` gave SW480 rereplic 4%, KB-3-1 tox inactive, MCF10A rereplic 5%, KB-V1 MDR tox 9.2µM*, HT1080 IDH1KD tx -1% and HT1080-NT tox 1%.
`CC(=O)COc1cc(C)cc2oc(=O)cc(-c3ccccc3)c12` gave SW480 rereplic 0%, KB-3-1 tox inactive, MCF10A rereplic -6%, KB-V1 MDR tox inactive, HT1080 IDH1KD tx 6% and HT1080-NT tox 6%.
`CCCNC(=O)c1cc(C2CCCCN2C(=O)c2cc(C(C)(C)C)nn2C)on1` (centres undefined) gave KB-3-1 tox inconclusive, KB-V1 MDR tox 16µM*, HT1080 IDH1KD tx 2% and HT1080-NT tox 0%.
Screening CN(C)S(=O)(=O)N(CC(=O)Nc1ccc(F)c(F)c1)c1ccccc1 returned SW480 rereplic -9%, KB-3-1 tox inactive, MCF10A rereplic 3%, KB-V1 MDR tox 21µM*, HT1080 IDH1KD tx -6% and HT1080-NT tox 4%.
For CCOc1ccc(Br)cc1S(=O)(=O)NC1CCCC1 the results were SW480 rereplic -4%, KB-3-1 tox inactive, MCF10A rereplic 11%, KB-V1 MDR tox 16µM*, HT1080 IDH1KD tx 2% and HT1080-NT tox 2%.
Screening CCCc1cc(-c2nc(N)ncc2-c2ccc3c(c2)OCCCO3)c(O)cc1OC returned SW480 rereplic inconclusive, KB-3-1 tox inactive, MCF10A rereplic inconclusive, KB-V1 MDR tox 2.9µM*, HT1080 IDH1KD tx inconclusive and HT1080-NT tox -25%.
COc1ccccc1C1C(C(=O)Nc2ccccc2)=C(C)Nc2nc(-c3ccccc3)nn21 (centres undefined) was read as KB-3-1 tox inactive and KB-V1 MDR tox inactive.
CCCCOC(=O)c1ccc(NC(=O)c2ccc3c(c2)CCN3S(C)(=O)=O)cc1 was read as KB-3-1 tox inactive and KB-V1 MDR tox inactive.
`Cc1cc(C)cc(NC(=O)c2cc(CN3CCCC3)on2)c1` gave KB-3-1 tox inactive and KB-V1 MDR tox inactive.
`CCOCCOC(=O)c1[nH]c2c(c1C)C(=O)CC(c1ccccc1)C2` (centres undefined) gave SW480 rereplic 0.52µM*, KB-3-1 tox 0.92µM*, MCF10A rereplic inconclusive, KB-V1 MDR tox 1µM*, HT1080 IDH1KD tx 0.26µM* and HT1080-NT tox 0.15µM*.
For CC(C)(C)c1ccc(C(=O)N2CCCC(c3nc4c(nnn4Cc4cccc(F)c4)c(=O)[nH]3)C2)cc1 (centres undefined) the results were KB-3-1 tox inactive and KB-V1 MDR tox inactive.
For CCc1ccc(NC(=O)Cn2c(=O)n(CCCCC(=O)NCc3ccc4c(c3)OCO4)c(=O)c3ccccc32)cc1 the results were KB-3-1 tox inactive and KB-V1 MDR tox inconclusive.
For O=C(CCS(=O)(=O)c1cccc2nonc12)N1CCN(c2ccc(F)cc2)CC1 the results were SW480 rereplic -3%, KB-3-1 tox inactive, MCF10A rereplic 30%, KB-V1 MDR tox 23µM*, HT1080 IDH1KD tx 2% and HT1080-NT tox 13%.
For O=C(O)c1ccccc1-c1cn2cc(Cl)ccc2n1 the results were SW480 rereplic -46%, KB-3-1 tox inactive, MCF10A rereplic 5%, KB-V1 MDR tox inactive, HT1080 IDH1KD tx -19% and HT1080-NT tox -6%.
For CC1=C(C(N)=O)C(c2cccc(C)c2)n2nc(-c3cccc(C)c3)nc2N1 (centres undefined) the results were KB-3-1 tox inactive and KB-V1 MDR tox inactive.
`CCOC(=O)c1ccc(N2N=C(C)/C(=C/C=C/c3ccco3)C2=O)cc1` gave SW480 rereplic -2%, KB-3-1 tox inactive, MCF10A rereplic inconclusive, KB-V1 MDR tox inactive, HT1080 IDH1KD tx 1% and HT1080-NT tox 2%.
Screening COc1ccccc1C(=O)Nc1ccc(S(=O)(=O)N2CCCC2)cc1 returned SW480 rereplic -1%, KB-3-1 tox inactive, MCF10A rereplic 2%, KB-V1 MDR tox 18µM*, HT1080 IDH1KD tx 7% and HT1080-NT tox -16%.
